Test results from ChEMBL document CHEMBL3988442, “University of Dundee, Small-Polar-MMV Screening Library” (2021).
For some of these results: Potency and affinity values are given separately.

Assays:
Set-up in all cases: scale not given: direction of the effect not stated beside the values
[1] = molecular target: Protein translocase subunit SecA (Escherichia coli (strain K12)) (UniProt P10408); assay: Assay to Identify E. coli SecA ATPase Inhibitors; assay type: functional; conditions: 30 µM
[2] = molecular target: T1, Ubiquitin-activating enzyme e1, putative (Leishmania donovani (strain BPK282A1)) (UniProt E9BSI1); assay: Leishmania donovani Ubiquitin Activating Enzyme (LdE1); assay type: functional; conditions: 30 µM
T1 sequence (whole entry): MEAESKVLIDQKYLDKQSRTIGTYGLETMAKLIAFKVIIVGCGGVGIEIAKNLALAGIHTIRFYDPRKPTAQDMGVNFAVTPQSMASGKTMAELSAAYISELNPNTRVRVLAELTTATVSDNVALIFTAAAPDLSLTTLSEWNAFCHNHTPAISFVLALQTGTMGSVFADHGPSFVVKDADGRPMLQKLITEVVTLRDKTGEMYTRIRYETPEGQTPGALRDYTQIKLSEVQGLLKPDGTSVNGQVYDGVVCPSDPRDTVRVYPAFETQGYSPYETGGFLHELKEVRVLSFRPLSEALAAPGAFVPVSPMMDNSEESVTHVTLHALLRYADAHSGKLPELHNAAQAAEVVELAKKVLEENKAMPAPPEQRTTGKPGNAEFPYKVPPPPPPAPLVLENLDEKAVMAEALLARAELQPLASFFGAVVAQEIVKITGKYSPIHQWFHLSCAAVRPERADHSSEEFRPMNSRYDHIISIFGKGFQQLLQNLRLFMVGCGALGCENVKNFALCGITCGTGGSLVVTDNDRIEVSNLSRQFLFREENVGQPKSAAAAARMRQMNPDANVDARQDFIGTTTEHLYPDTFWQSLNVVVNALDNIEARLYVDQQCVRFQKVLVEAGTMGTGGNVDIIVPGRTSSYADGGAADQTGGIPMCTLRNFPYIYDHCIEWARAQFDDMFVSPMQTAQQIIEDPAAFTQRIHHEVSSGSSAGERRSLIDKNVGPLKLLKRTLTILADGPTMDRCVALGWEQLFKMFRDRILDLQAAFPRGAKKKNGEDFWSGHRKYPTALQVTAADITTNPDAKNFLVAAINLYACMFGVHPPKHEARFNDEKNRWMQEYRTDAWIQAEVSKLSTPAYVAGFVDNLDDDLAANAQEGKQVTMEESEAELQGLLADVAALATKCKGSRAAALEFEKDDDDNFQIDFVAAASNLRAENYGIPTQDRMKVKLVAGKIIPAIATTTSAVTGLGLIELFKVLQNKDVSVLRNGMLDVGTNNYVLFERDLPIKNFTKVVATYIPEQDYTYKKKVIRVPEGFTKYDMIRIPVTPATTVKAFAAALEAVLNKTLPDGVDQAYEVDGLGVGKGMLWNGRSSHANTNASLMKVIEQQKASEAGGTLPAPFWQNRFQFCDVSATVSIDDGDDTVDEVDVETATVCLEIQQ

[3] = molecular target: AMP-activated protein kinase, AMPK (Homo sapiens) (UniProt P54646+O43741+P54619+Q9UGJ0+Q9Y478+Q13131+Q9UGI9); assay: AMP-dependent Kinase enzyme assay. An in vitro enzyme assay that detects ADP turnover that is directly proportional to AMPK activity. This uses naive AMPK that is activated during the assay with MK-8722; assay type: functional; conditions: 30 µM
[4] = molecular target: Sialic acid-binding Ig-like lectin 9 (Homo sapiens) (UniProt Q9Y336); assay: Hs-Siglec9 ALPHAscreen SOP 20170721; conditions: 10 µM
Trypanosoma cruzi = assay: Trypanosoma cruzi phosphomannomutase and mannose-1-phosphate guanylyltransferase assay; assay type: functional; conditions: 10 µM
[5] = molecular target: T2, Arginase-2, mitochondrial (Homo sapiens) (UniProt P78540); assay: in vitro enzyme assay to detect the production of urea directly proportional to the activity of Arginase II; assay type: functional; conditions: 33.3 µM; note: in the data most compounds retested in dose-response had high values
T2 sequence (whole entry): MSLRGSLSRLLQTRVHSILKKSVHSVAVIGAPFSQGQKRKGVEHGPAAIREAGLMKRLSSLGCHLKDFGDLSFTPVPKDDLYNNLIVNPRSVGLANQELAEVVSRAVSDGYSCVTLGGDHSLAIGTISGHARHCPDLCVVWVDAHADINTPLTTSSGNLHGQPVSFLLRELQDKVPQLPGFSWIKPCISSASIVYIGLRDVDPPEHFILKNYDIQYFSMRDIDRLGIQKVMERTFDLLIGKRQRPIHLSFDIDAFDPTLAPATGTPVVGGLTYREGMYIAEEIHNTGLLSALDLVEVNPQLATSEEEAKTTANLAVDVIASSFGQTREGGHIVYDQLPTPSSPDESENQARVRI

[6] = molecular target: T3, Proteasome subunit beta (Trypanosoma cruzi) (UniProt O96673); assay: Trypanosoma cruzi proteasome chymotrypsin-like activity (TcProtChymo) assay.; note: in the data most compounds retested in dose-response had high values; assay type: functional; conditions: 9.37 µM
T3 sequence (whole entry): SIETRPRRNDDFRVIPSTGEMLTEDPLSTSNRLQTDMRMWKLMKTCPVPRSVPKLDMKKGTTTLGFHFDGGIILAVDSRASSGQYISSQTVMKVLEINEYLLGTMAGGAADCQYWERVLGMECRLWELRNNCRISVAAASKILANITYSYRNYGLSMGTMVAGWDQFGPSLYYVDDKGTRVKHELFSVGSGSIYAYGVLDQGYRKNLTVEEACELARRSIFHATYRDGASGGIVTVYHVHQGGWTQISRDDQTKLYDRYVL

Homo sapiens = species: Homo sapiens; assay: To identify inhibition of the IFN signalling (Jak-Stat) pathway via expression of an eGFP reporter gene under the control of an IFN-stimulated response element (ISRE) containing MxA promoter.; assay type: functional; conditions: 30 µM
[7] = molecular target: T4, Tyrosyl-tRNA synthetase, putative (Trypanosoma cruzi (strain CL Brener)) (UniProt Q4DSP6); assay: Trypanosoma cruzi tyrosyl tRNA synthetase (TcYRS) _High Tyrosine SOP; assay type: functional; conditions: 30 µM; note: in the data most compounds retested in dose-response had high values
T4 sequence (whole entry): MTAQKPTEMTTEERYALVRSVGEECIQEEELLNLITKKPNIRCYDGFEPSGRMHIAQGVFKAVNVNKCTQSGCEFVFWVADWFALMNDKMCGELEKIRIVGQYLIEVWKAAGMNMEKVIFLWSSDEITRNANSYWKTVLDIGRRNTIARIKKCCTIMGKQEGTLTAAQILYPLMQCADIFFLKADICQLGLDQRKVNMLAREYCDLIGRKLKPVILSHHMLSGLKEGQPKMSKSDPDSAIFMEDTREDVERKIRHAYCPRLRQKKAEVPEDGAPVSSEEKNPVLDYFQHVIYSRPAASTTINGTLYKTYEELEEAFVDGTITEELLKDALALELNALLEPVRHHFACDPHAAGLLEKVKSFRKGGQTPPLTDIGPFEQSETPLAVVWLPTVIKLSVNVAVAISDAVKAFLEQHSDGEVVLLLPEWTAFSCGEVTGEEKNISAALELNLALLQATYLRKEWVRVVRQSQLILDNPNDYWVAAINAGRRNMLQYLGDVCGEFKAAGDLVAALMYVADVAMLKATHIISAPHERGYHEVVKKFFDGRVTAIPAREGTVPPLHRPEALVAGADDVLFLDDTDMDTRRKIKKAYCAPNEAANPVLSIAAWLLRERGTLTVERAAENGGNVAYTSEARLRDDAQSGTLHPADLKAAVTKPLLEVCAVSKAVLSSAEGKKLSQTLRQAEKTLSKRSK

[8] = molecular target: T4, Tyrosyl-tRNA synthetase, putative (Trypanosoma cruzi (strain CL Brener)); assay: Trypanosoma cruzi tyrosyl tRNA synthetase (TcYRS) SOP; assay type: functional; conditions: 30 µM
[9] = molecular target: Chromo domain-containing protein 1 (Saccharomyces cerevisiae (strain ATCC 204508 / S288c) (Baker's yeast)) (UniProt P32657); assay: ScCHD-1 Enzyme Inhibition Assay; assay type: functional; conditions: 30 µM; note: in the data most compounds retested in dose-response had high values
Chain of Chromo domain-containing protein 1 (Saccharomyces cerevisiae (strain ATCC 204508 / S288c) (Baker's yeast)) (P32657 whole entry, the tested form may be a part): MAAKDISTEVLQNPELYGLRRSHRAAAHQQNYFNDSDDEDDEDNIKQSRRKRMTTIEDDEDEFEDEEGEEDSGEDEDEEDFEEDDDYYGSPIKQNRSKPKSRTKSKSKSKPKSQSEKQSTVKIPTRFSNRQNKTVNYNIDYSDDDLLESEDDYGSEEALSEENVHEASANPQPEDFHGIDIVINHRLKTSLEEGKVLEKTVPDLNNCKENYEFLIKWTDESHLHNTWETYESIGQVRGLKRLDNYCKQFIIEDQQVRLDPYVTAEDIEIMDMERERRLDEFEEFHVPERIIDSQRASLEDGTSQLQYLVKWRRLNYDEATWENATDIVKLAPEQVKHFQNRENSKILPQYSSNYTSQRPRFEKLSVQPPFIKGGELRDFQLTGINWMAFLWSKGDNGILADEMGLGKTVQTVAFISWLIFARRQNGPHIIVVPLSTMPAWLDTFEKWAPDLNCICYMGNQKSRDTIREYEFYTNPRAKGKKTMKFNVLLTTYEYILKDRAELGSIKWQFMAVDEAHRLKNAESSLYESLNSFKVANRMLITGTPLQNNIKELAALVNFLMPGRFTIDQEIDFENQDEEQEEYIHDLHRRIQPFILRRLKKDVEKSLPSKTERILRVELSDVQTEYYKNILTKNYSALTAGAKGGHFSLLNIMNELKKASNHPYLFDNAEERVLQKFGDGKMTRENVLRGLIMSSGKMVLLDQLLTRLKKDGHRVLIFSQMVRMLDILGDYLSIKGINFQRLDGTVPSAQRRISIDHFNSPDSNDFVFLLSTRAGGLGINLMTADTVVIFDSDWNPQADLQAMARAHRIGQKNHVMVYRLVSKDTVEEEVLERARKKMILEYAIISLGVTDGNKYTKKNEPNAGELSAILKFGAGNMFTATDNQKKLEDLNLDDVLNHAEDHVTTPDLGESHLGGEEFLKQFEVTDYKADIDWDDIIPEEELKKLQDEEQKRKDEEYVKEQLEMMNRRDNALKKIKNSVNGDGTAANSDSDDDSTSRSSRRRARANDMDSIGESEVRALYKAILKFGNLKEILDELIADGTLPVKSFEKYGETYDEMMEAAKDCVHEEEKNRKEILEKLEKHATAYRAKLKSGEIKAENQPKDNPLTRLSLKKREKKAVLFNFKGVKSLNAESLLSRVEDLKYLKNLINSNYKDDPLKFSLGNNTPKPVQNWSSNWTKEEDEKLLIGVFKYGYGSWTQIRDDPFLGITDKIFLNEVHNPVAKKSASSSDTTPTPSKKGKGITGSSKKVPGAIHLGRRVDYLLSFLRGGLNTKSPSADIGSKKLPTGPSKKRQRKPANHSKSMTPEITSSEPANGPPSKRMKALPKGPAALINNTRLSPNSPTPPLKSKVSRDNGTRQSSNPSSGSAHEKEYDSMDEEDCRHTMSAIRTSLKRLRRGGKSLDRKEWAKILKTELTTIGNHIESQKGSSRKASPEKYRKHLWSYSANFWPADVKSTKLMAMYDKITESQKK

Chain of Sialic acid-binding Ig-like lectin 9 (Homo sapiens) (Q9Y336 whole entry): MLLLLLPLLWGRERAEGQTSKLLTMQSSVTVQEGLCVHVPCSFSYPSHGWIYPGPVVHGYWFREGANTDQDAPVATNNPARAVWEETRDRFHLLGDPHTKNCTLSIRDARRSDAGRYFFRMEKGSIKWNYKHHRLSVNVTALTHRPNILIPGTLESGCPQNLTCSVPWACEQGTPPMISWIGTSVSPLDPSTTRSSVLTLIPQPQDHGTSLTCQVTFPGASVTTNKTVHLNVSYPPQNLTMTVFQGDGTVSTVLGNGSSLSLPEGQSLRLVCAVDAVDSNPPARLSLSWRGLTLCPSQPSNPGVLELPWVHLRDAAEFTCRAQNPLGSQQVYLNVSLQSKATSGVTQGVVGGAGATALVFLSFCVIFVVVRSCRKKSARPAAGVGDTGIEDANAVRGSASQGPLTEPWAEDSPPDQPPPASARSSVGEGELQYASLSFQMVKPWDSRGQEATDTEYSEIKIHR
Chain of Protein translocase subunit SecA (Escherichia coli (strain K12)) (P10408 whole entry): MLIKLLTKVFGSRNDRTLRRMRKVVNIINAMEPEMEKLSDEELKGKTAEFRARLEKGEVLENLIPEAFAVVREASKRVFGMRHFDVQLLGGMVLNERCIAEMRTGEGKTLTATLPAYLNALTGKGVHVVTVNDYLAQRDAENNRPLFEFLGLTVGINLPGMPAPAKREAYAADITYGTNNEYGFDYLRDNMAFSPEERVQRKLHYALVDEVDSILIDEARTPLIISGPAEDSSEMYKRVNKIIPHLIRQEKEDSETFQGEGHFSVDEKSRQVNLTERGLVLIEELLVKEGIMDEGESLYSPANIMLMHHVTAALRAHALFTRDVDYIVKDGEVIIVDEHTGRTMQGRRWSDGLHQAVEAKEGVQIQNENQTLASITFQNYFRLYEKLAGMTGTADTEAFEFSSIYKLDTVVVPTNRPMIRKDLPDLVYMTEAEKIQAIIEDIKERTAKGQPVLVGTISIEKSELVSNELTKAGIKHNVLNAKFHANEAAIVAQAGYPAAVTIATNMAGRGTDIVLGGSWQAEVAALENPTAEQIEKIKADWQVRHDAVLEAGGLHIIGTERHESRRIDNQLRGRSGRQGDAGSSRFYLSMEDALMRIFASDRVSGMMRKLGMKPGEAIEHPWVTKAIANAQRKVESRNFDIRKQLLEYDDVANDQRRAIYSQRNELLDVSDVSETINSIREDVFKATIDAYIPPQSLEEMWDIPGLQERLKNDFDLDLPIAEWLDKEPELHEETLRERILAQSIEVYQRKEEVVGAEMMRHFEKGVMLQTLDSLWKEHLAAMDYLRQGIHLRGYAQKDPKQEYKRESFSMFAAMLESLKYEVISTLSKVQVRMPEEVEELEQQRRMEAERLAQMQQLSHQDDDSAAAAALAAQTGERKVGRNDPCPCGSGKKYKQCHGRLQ

| SMILES | Percent Effect [1] [%] | Percent Effect [2] [%] | Percent Effect [3] [%] | Percent Effect [4] [%] | Percent Effect (Trypanosoma cruzi) [%] | Percent Effect [5] [%] | Percent Effect [6] [%] | Percent Effect (Homo sapiens) [%] | Percent Effect [7] [%] | Percent Effect [8] [%] | Percent Effect [9] [%] |
| --- | --- | --- | --- | --- | --- | --- | --- | --- | --- | --- | --- |
| N#Cc1ccc(OCCN2CCc3c(ncn3C3CC3)C2)cc1 | -3.1 | 23.4 | -12.7 | -6.96 | -1.31 | 0 | 7.26 | -0.819 | 13.6 | 9.76 | -10.1 |
| O=C(c1cccc(OC2CCCC2)c1)N1CCCC(n2cncn2)C1 (stereo not drawn) | -4.01 | 5.41 | 12.1 | 4.98 | 5.57 | -5.61 | -3.06 | 21.5 | 7.39 | 13.6 | -11.7 |
| O=C(NC1CC1)[C@H]1C[C@@H]2CCN(CCc3ccccc3)C[C@H]2O1 | 2.18 | 10.7 | 9.4 | -8.83 | -7.28 | 2.56 | 4.85 | 4.51 | 1.06 | 11.5 | -2.58 |
| COc1ccc(F)cc1C(C)NC(=O)c1nnc(C)s1 (stereo not drawn) | -4.77 | -2.7 | 0.954 | -9.5 | -2.05 | 0.248 | -4.89 | -14.3 | -3.23 | -1.24 | 3.82 |
| CCC1=N[C@@]2(CC[C@@H]3CN(S(=O)(=O)CC)C[C@@H]32)C(=O)N1CC(C)C | -2.87 | 2.6 | -1.61 | 11.1 | -0.493 | -1.94 | 0.348 | 18.4 | 2.12 | 8.97 | -4.63 |
| COCC(c1cccc(C(F)(F)F)c1)N(C)C(=O)c1cc(C)no1 (stereo not drawn) | -0.889 | 13.2 | 1.05 | -2.93 | 0.564 | 4.98 | 6.68 | 10.2 | 1.47 | 19.5 | -12.2 |
| CC(C)CN1C(=O)C2(CCN(Cc3nccs3)C2)c2ccccc21 (stereo not drawn) | -1.96 | 5.41 | -2.39 | 1.8 | -5.08 | 5 | 16.1 | 37.2 | 3.96 | 3.66 | -5.7 |
| CN1CCN(c2ncccc2CNc2ncccc2C#N)CC1 | -5.21 | 8.11 | -1.66 | 20.8 | -2.44 | 3.72 | 3.86 | -10.1 | 4.3 | 13.6 | -4.55 |
